In all, about 16,000 compounds went through this assay and about 5,100 (32%) were called active. Inconclusive results (about 25%) are left out. Calls come from the whole dose curve; as a rule, active = well fitted curve in the direction sought with a large enough effect; inconclusive = small, poorly fitted or top-dose-only effect, or effect the other way; inactive = no such curve, though single readings can be large or run the other way. This is one part of the list.
target: Cytochrome P450 3A4 (Homo sapiens) (UniProt P08684); test: Cytochrome panel assay with activity outcomes; settings: recombinant CYP, pro-luciferin dealkylation, luminescence, p450-cyp3a4; series mostly up to 57.1 µM; activity, negative = inhibition: at the top concentration
% is set by controls: 0 for no effect and ±100 for the full control effect.

Chain of Cytochrome P450 3A4 (Homo sapiens) (P08684 whole entry, looked up): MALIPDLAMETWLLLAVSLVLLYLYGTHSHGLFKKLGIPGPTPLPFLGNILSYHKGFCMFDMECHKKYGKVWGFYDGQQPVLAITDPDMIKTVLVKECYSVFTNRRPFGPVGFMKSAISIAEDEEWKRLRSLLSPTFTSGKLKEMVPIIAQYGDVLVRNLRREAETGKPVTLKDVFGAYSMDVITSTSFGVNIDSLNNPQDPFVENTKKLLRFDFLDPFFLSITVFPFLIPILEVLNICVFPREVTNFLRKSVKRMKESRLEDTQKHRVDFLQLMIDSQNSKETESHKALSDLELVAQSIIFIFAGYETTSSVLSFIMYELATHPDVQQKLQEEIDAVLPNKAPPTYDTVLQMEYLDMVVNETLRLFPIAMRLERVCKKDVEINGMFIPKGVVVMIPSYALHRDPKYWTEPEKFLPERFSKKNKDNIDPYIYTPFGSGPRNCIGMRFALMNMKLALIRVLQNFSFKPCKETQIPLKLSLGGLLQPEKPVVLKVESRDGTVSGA

activity, negative = inhibition, inactive:
CC(=O)N1CCC2(CC1)CN(c1ccncc1)C2 -1.4%
Cc1nn(C(=O)c2ccco2)c(C)c1Sc1ccc(Br)cc1 -4.98%
COc1ccc2c(c1)-c1ccccc1S(=O)(=O)N2C(C)=O -6.85%
CC(C)CO/N=C1/C[C@@H](O)[C@@H](O)[C@@H]2[C@H]3C(=O)N(c4ccc(F)cc4F)C(=O)[C@@H]3CC[C@@H]12 0.624% [at 11.4 µM]
O=S1(=O)C=C(N2CCOCC2)c2ccccc21 -21% [at 11.4 µM]
CC(C)N(CCNC(=O)C1CCN(S(=O)(=O)N2CCOCC2)CC1)Cc1ccccc1 22.3%
COc1ccccc1Cn1c(=S)[nH]c2cc(C(=O)N3CCN(C)CC3)ccc2c1=O 12.8%
Cc1cc(C)c(-c2cc([C@H](C)O/N=C\[C@@H](C)[C@H](OCc3ccccc3)C(C)C)on2)c(C)c1 -37.1% [at 11.4 µM]
CC1(C)OC(=O)C(=CNCC(O)c2ccccc2)C(=O)O1 (stereo not drawn) 20.4% [at 11.4 µM]
O=C1[C@@H]2[C@H]3[C@H](O)[C@H](O)C/C(=N/OCc4ccccc4)[C@@H]3CC[C@H]2C(=O)N1c1ccc(F)cc1F -19.6% [at 11.4 µM]
COc1cccc(C(C#N)N2N=C(C)CC2(C)C)c1O (stereo not drawn) -11.6%
CC(C)(CO)N1CCN(C(=S)Nc2ccccc2)CC1 -8.25% [at 11.4 µM]
C[N+]1(CCCC[N+]2(C)CCCCCCC2)CCCCCCC1 6.39% [at 11.4 µM]
COc1cc(C(=O)Nc2nc3ccc4nc(C)sc4c3s2)cc(OC)c1OC -6.95%
NS(=O)(=O)c1ccc(N=C2C(=O)Nc3ccccc32)cc1 -12.5% [at 11.4 µM]
O=C(O)CCc1ccc(-c2ccccc2)[nH]1 -13.2% [at 11.4 µM]

AC50, active:
O=C(COc1ccc2ccccc2c1)N1CCN(C(=O)c2cccnc2)CC1 8.91 µM
CN(c1ccccc1)c1nc(-n2ccnc2)nc(-n2ccnc2)n1 0.891 µM
Cc1ccc(OCC(=O)N/N=C\c2c(C)n(C)c3ccccc23)c([N+](=O)[O-])c1 7.08 µM
CC(=O)Nc1ccc(NC(=O)Cn2c(-c3ccc(F)cc3)cnc2SCC(=O)Nc2c(C)cccc2C)cc1 3.16 µM
COC(=O)c1cc(NC(=O)CC2NC3CCCCC3NC2=O)cc(C(=O)OC)c1 (stereo not drawn) 28.2 µM
COC(=O)CSc1nnc(CNc2ccc(Cl)cc2)n1-c1ccccc1 12.6 µM
C=CC[C@@H]1C=C[C@H](O/N=C(\C)CCN2CCCc3nc(C)c(C)cc32)[C@H](CO)O1 2.51 µM
O=C(Nc1cccc(NC(=O)c2ccccc2[N+](=O)[O-])n1)c1ccccc1[N+](=O)[O-] 10 µM
CCOc1ccc(NC(=O)CSc2nc(C)c3c(c2C#N)CCCC3)cc1 12.6 µM
O=c1c(-c2ccccc2)nc2cnc(N3CCNCC3)nc2n1C1CC1 12.6 µM
COc1ccc(CNc2ncncc2-c2ccccc2C)c(OC)c1 0.398 µM

AC50, inactive:
COc1ccc(NC(=O)c2ccc(-n3cccn3)nc2)c(OC)c1

Reference: PubChem BioAssay AID1851 (National Center for Advancing Translational Sciences (NCATS), 2009)
